These results are taken from PubChem BioAssay (Tox21).

Values joined by “and” are separate entries in the source; they are usually repeats but may differ in a detail not shown here. Equal values may be shown once. Records with an inconclusive call do not appear. Some structures have more than one record in an assay (separate samples or runs), and their calls can disagree. Active and inactive are the calls of the source. Unless noted, calls follow the shape of the dose curve; as a rule, active = well fitted curve in the direction sought with a large enough effect in the repeat runs; inconclusive = weak or mixed curves; inactive = no such curve, though single readings can be large; an effect the other way counts as inactive or inconclusive.

Test [1] in a line: qHTS assay to identify small molecule antagonists of the peroxisome proliferator-activated receptor delta (PPARd) signaling pathway - cell viability counter screen (AID 743213). Also: nearly all actives have a fitted effect of over 50% in size. Also: potency is read from the fitted curve at half-maximal effect. The gist of the method: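 HEK293H cells with the PPARd UAS-bla reporter, co-treated 17 h at 37 C with compounds and L165041 (300 nM final), were lysed with CellTiter-Glo. Luminescence indicated viable cell content.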

Test [2] is described as follows: qHTS assay to identify small molecule agonists of the farnesoid-X-receptor (FXR) signaling pathway - cell viability counter screen (AID 743218). Also: nearly all actives have a fitted effect of over 45% in size. Also: potency is read from the fitted curve at half-maximal effect. The gist of the method:
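HEK 293T FXR-bla cells; 5 h pre-incubation, 16 h compound exposure at 37 C; LiveBLAzer substrate 2 h RT, then CellTiter-Glo 30 min RT, luminescence.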

The target of test [3] is Vitamin D3 receptor (Homo sapiens) (UniProt P11473). The test is described as follows: qHTS assay to identify small molecule agonists of the vitamin D receptor (VDR) signaling pathway (AID 743222; calls by dose curve). The method in brief:
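VDR-bla cells, 2,000/well; 4 h preincubation 37C; cpd (DMSO) 16 h; LiveBLAzer B/G substrate 2 h RT; fluorescence intensity read.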

Test [4] in a line: qHTS assay to identify small molecule agonists of the vitamin D receptor (VDR) signaling pathway - cell viability counter screen (AID 743224). Also: nearly all actives have a fitted effect of over 50% in size. Also: potency is read from the fitted curve at half-maximal effect. The gist of the method: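 Luminescence from CellTiter-Glo, read after 30 min at room temperature, reports viability of VDR-bla cells treated with compounds for 16 h at 37C in the wells used for the beta-lactamase FRET read.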
A short description of test [5]: qHTS assay to identify small molecule agonists of the endoplasmic reticulum stress response signaling pathway - cell viability counter screen (AID 1159517; calls by dose curve; also: nearly all actives have a fitted effect of over 50% in size; also: potency is read from the fitted curve at half-maximal effect). The gist of the method:
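Luminescence readout: CellTiter-Glo, 30 min RT, same wells as the ESRE-bla reporter read. HeLa ESRE-bla, 1,500 cells/well, o/n 37 C; cpd 5 hr 37 C/5% CO2.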

The nature of test [6]: qHTS assay to identify small molecule antagonists of the retinoid-related orphan receptor gamma (ROR-gamma) signaling pathway - cell viability counter screen (AID 1159520). Also: nearly all actives have a fitted effect of over 50% in size. Also: potency is read from the fitted curve at half-maximal effect. The method in brief:
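Tet-on ROR gamma CHO cells (1,000/well) were plated 4 hr, given compounds in DMSO for 2 hr at 37 C, then induced with 1 uM final doxycycline for 16 hr. Viability was read as ATP by CellTiter-Glo luminescence after 30 min.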

In test [7] the target is Nuclear receptor ROR-gamma (Homo sapiens) (UniProt P51449). Briefly: qHTS assay to identify small molecule antagonists of the retinoid-related orphan receptor gamma (ROR-gamma) signaling pathway (AID 1159521; also: nearly all actives have a fitted effect of over 50% in size; also: potency is read from the fitted curve at half-maximal effect). The gist of the method: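 Antagonist read-out: drop in luminescence (ONE-Glo) from an RORE-LUC reporter in CHO cells with doxycycline-inducible ROR-gamma; 2 hr compound pretreatment, 1 uM doxycycline, 16 hr incubation at 37 C.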

Test [8] in a line: qHTS assay to identify small molecule agonists of the AP-1 signaling pathway - cell viability counter screen (AID 1159525; calls by dose curve; also: nearly all actives have a fitted effect of over 55% in size; also: potency is read from the fitted curve at half-maximal effect). The method in brief: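 ME-180 AP-1-bla, 2500 cells/well, Opti-MEM + 0.5% dialyzed FBS; overnight 37 °C; cpd 15-pt titration, 5 h 37 °C; CellTiter-Glo 30 min RT; luminescence read; normalised to TOAB and DMSO controls.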
Test [9] in a line: qHTS assay to identify small molecule agonists of the RXR signaling pathway - cell viability counter screen (AID 1159529). Also: nearly all actives have a fitted effect of over 50% in size. Also: potency is read from the fitted curve at half-maximal effect. The gist of the method: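 CellTiter-Glo luminescence gave viability in the wells also read for beta-lactamase. Cells (RXR-alpha-UAS-bla HEK 293T, 2% charcoal-stripped FBS medium) had 5 hr plating, then 16 hr compound exposure at 37 C; tetraoctyl ammonium bromide served as positive control.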

Test [10] is described as follows: qHTS assay to identify small molecule agonists of the peroxisome proliferator-activated receptor delta (PPARd) signaling pathway - cell viability counter screen (AID 743211). Also: nearly all actives have a fitted effect of over 55% in size. Also: potency is read from the fitted curve at half-maximal effect. The method in brief: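 Viability was measured as CellTiter-Glo luminescence (30 min, room temperature) in the same wells as the beta-lactamase readout. GeneBLAzer PPARd UAS-bla HEK293H cells received compound after 5 h plating and were incubated 17 h at 37 C.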

For test [11], the target named is Peroxisome proliferator-activated receptor delta (Homo sapiens) (UniProt Q03181). The test is described as follows: qHTS assay to identify small molecule agonists of the peroxisome proliferator-activated receptor delta (PPARd) signaling pathway (AID 743212; calls by dose curve). The method in brief:
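GeneBLAzer PPARd UAS-bla HEK293H cells (beta-lactamase reporter under UAS control), plated and rested 5 h at 37 C, then exposed to compounds in DMSO at 37 C; LiveBLAzer B/G FRET substrate added, 2 h room temperature, fluorescence read.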

Test [12] in a line: qHTS assay to identify small molecule antagonists of the farnesoid-X-receptor (FXR) signaling pathway - cell viability counter screen (AID 743221; active = well fitted cell-killing curve with a large enough effect in the repeat runs, not every such curve was filed as active; also: nearly all actives have a fitted effect of over 50% in size; also: potency is read from the fitted curve at half-maximal effect). The method in brief: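 Cytotoxicity counter screen run in the FXR-bla reporter wells: HEK 293T cells exposed to compound with 50 uM (final) chenodeoxycholic acid for 16 h, 37 C, then viability measured by CellTiter-Glo luminescence after 30 min, room temperature.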

Test [13] addresses Vitamin D3 receptor (Homo sapiens) (UniProt P11473). The test is described as follows: qHTS assay to identify small molecule antagonists of the vitamin D receptor (VDR) signaling pathway (AID 743223; active = well fitted inhibition curve with a large enough effect in the signal ratio in the repeat runs, not every such curve was filed as active; the % refers to the signal ratio; also: potency is read from the fitted curve at half-maximal effect). The method in brief: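 Antagonist mode: compound added to VDR-bla cells alongside agonist 1alpha,25-dihydroxyvitamin D3 (3 nM final), incubation 16 h at 37C. Read-out is LiveBLAzer FRET fluorescence, 2 h at room temperature.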

Test [14] is described as follows: qHTS assay to identify small molecule antagonists of the vitamin D receptor (VDR) signaling pathway - cell viability counter screen (AID 743225). Also: nearly all actives have a fitted effect of over 50% in size. Also: potency is read from the fitted curve at half-maximal effect. The gist of the method:
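Cytotoxicity counter screen read by CellTiter-Glo luminescence (30 min, room temperature) in the same wells as the VDR-bla antagonist readout. HEK 293T VDR-UAS-bla cells had 16 h at 37C with compound and 3 nM (final) 1-alpha,25-dihydroxyvitamin D3, then 2 h with FRET substrate.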

Test [15] has as its target Bile acid receptor (Homo sapiens) (UniProt Q96RI1). The test is described as follows: qHTS assay to identify small molecule antagonists of the farnesoid-X-receptor (FXR) signaling pathway (AID 743217; active = well fitted inhibition curve with a large enough effect in the signal ratio in the repeat runs, not every such curve was filed as active; the % refers to the signal ratio; also: potency is read from the fitted curve at half-maximal effect). The method in brief: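 HEK 293T FXR-UAS-bla, 5000 cells/well; compound + CDCA 50 uM final; 16 h, 37 °C; B/G FRET substrate 2 h RT; fluorescence.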
Test [16] concerns the target Peroxisome proliferator-activated receptor delta (Homo sapiens) (UniProt Q03181). The test is described as follows: qHTS assay to identify small molecule antagonists of the peroxisome proliferator-activated receptor delta (PPARd) signaling pathway (AID 743215; active = well fitted inhibition curve with a large enough effect in the signal ratio in the repeat runs, not every such curve was filed as active; the % refers to the signal ratio;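 also: cells stimulated with agonist L165041 at 300 nM final during compound exposure; series mostly up to about 62 µM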). The gist of the method: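 Read-out is beta-lactamase FRET fluorescence, measured 2 h after substrate addition at room temperature. Beforehand, UAS-bla HEK293H cells carrying the PPARd reporter were exposed to compounds with L165041 at 300 nM final for 17 h at 37 C.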

Test [17] deals with Bile acid receptor (Homo sapiens) (UniProt Q96RI1). Briefly: qHTS assay to identify small molecule agonists of the farnesoid-X-receptor (FXR) signaling pathway (AID 743220; active = well fitted activation curve with a large enough effect in the signal ratio in the repeat runs, not every such curve was filed as active; the % refers to the signal ratio). The gist of the method:
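Beta-lactamase reporter under UAS control in GeneBLAzer FXR HEK 293T cells (5000/well) measured with LiveBLAzer FRET substrate after 2 h at room temperature. Compound exposure lasted 16 h at 37C.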

For test [18], the target named is Retinoic acid receptor RXR-alpha (Homo sapiens) (UniProt P19793). Briefly: qHTS assay to identify small molecule agonists of the RXR signaling pathway (AID 1159527; calls by dose curve; also: potency is read from the fitted curve at half-maximal effect; nearly all actives have a fitted effect of over 35% in size). The method in brief: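 Agonist-mode beta-lactamase reporter assay: HEK 293T RXR-alpha-UAS-bla cells treated 16 hr at 37 C with compounds, 9-cis retinoic acid as positive control. LiveBLAzer FRET substrate, 405 nm excitation, 460/530 nm emission.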
Retinoic acid receptor RXR-alpha (Homo sapiens), sequence (P19793 whole entry, looked up): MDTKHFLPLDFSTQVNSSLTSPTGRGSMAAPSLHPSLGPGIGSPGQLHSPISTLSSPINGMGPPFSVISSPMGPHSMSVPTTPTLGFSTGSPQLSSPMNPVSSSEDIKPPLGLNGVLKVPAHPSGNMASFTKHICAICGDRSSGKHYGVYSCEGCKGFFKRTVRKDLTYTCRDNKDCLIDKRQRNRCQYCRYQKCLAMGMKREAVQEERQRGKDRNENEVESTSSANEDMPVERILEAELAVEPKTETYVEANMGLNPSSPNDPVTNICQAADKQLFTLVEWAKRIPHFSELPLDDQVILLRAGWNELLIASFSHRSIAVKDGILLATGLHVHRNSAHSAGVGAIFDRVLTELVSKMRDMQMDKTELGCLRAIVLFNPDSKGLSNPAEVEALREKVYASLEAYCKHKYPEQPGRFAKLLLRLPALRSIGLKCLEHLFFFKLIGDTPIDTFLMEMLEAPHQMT

Vitamin D3 receptor (Homo sapiens), sequence (P11473 whole entry, looked up): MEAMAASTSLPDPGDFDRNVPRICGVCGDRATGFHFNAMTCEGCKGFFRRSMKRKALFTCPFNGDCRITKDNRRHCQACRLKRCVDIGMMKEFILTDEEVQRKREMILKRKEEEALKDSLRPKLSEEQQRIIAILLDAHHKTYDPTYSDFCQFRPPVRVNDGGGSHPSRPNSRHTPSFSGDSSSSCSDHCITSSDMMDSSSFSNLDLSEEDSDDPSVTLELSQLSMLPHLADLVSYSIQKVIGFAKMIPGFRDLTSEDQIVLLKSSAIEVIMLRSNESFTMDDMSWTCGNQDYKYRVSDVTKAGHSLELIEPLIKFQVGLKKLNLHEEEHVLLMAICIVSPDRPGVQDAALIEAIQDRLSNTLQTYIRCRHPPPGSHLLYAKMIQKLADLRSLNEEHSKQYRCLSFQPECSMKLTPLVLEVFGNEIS
Bile acid receptor (Homo sapiens), sequence (Q96RI1 whole entry, looked up): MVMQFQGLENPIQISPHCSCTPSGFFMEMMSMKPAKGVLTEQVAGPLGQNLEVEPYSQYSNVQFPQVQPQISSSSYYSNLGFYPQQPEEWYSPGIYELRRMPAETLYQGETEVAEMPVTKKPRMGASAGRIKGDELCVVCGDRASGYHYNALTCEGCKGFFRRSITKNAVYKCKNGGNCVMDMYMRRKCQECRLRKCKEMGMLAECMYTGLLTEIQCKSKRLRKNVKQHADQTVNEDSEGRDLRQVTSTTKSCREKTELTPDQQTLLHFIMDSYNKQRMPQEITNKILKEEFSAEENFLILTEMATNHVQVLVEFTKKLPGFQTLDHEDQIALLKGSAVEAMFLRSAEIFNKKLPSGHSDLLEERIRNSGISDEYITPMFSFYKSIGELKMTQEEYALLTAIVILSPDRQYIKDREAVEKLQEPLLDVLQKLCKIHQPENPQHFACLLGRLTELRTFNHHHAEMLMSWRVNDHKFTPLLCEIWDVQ
Peroxisome proliferator-activated receptor delta (Homo sapiens), sequence (Q03181 whole entry, looked up): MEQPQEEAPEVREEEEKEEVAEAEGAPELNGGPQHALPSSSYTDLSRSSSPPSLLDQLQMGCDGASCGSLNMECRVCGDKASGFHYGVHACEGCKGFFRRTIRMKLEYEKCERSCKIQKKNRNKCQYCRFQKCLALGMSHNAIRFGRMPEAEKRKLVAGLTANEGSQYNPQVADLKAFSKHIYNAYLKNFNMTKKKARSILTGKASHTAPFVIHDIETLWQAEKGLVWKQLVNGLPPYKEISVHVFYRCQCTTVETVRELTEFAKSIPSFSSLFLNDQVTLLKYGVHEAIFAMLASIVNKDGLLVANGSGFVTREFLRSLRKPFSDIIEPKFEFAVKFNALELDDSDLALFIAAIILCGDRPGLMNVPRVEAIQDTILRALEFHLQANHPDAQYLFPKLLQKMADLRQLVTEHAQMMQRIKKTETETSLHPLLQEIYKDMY

`C=C1C(C)(C)[C@@]2(Cl)C(Cl)[C@]1(Cl)C(Cl)(Cl)C2(Cl)Cl` (stereo not given in full): the Potency result in [1] and in test [3] was “inactive” each time. For the same compound, the Potency in test [2] is 53.9 µM (active); in [4], 38.2 µM (active); in test [5], 48.1 µM (active); in test [6] it was 67.3 µM (active); in [7], 47.7 µM (active); in test [8], 48.1 µM (active). Besides, the Potency in test [9] was 19.1 µM (active).
Consider `CC(C)(C)CC(C)(C)c1ccccc1O`, for which the Potency in test [10] was 43.9 µM (active); in [1], 39.1 µM (active); in test [12], 43.9 µM (active); in test [13] it was 43.9 µM (active); in [14], 22 µM (active); in test [5], 49.2 µM (active). The Potency was 61.4 µM (active) in test [6], 68.9 µM (active) in [7], 43.9 µM (active) in test [8] and 39.1 µM (active) in test [9]. In addition, the outcome in [11] was inactive. Besides, in test [3], the Potency entry is “inactive”.
For the compound `c1ccc(Sc2ccccc2)cc1`, the Potency result in test [2], in test [12], in [3], in test [13], in test [6] and in [7] was “inactive” each time. Besides, the Potency result in test [8] was “inactive”. In [5], the Potency was 43.6 µM (active).
For `C/C=C/C(=O)Oc1c(CCCCCC(C)C)cc([N+](=O)[O-])cc1[N+](=O)[O-]`, the Potency in [1] is 24.5 µM (active); in test [15], 24.5 µM (active); in test [12] it was 43.6 µM (active); in test [4], 13.8 µM (active); in [5], 21.9 µM (active); in test [6], 19.3 µM (active). The Potency was 6.11 µM (active) in test [7] and 24.5 µM (active) in test [9].
In the case of `CC(=O)Nc1ccc(O)cc1`, the Potency entry in test [10], in test [1], in [2], in test [12], in test [4] and in test [14] was “inactive” in each case. The Potency entry in test [5], in test [6], in [8] and in test [9] was “inactive” in each case.
With `Brc1ccccc1-c1ccccc1`, the compound was called inactive in test [11]. For the same compound, the Potency result in [12], in test [3], in [4], in [6], in [7] and in [8] was “inactive” throughout. Further, the Potency in test [5] is 41.3 µM (active).
With `CCCCCCOc1cc(C)c(O)c(C)c1C`, the Potency result in test [10], in [1], in test [16], in [2], in test [3] and in test [13] was “inactive” each time. In addition, the call in test [11] was inactive. In addition, the Potency in [4] is 39.4 µM (active); in [14], 35.1 µM (active); in test [5] it was 55.6 µM (active); in test [6] it was 61.9 µM (active); in test [7], 49.2 µM (active); in test [8], 44.2 µM (active). Further, in [9], the Potency was 35.1 µM (active).
For the compound `Clc1ccc(C(c2ccccc2Cl)C(Cl)Cl)cc1` (stereo not given), the Potency in test [10] is 49 µM (active); in test [4], 49 µM (active) and inactive; in test [5], 49 µM (active); in test [8], 43.6 µM (active) and 23.9 µM (active); in test [9], 34.7 µM (active) and 23.9 µM (active). Moreover, in [11], the outcome was inactive. Also, the Potency entry in [1], in [16], in [2], in [17], in [12] and in test [14] was “inactive” each time. The Potency entry in test [6] and in test [7] was “inactive” throughout.
`CC1=C(/C=C/C(C)=C/C=C/C(C)=C\C=O)C(C)(C)CCC1`: the Potency in test [2] is 46.4 µM (active); in test [4] it was 41.3 µM (active); in test [5], 41.3 µM (active); in test [6], 57.9 µM (active); in test [18], 328 nM (active); in [9] it was 52 µM (active).
As for `CCC(C)c1cc([N+](=O)[O-])cc([N+](=O)[O-])c1OC(=O)OC(C)C` (stereo not given), the Potency in test [4] is 54.9 µM (active); in test [14], 34.7 µM (active); in test [5], 34.7 µM (active); in test [6], 61.1 µM (active); in test [7], 19.3 µM (active). The Potency entry in [8] was “inactive”.
